# hNpr1 antagonist – antagonists of human natriuretic peptide receptor Npr1; Potency, µM (series often up to 46.3 µM), for the others: top-dose activity change, negative = inhibition, most hits filed as inhibitors; P16066; 76,000 tested, 1.6% active; HEK293 hNpr1 GloSensor cGMP, ANP-stimulated luminescence; calls by dose curve; further: nearly all actives have a fitted effect of over 60% in size
#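 HEK293 cells stably expressing human Npr1 and cGMP GloSensor pGS-40F, loaded 2 h with 2% GloSensor reagent, given compound 30 min at room temperature. Luminescence read before and 20 min after 0.1 nM hNppA.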
# 3T3 cytotox – kills NIH 3T3 cells | NIH 3T3 viability, CellTiter-Glo ATP luminescence, 48-72 h | Potency, µM (titrated, usually from 96.7 µM), inactives show at the highest dose activity change, negative = cytotoxicity, hits mostly inhibitors | 94,000 tested, 4.3% active | AID 1345082; further: nearly all actives have a fitted effect of over 55% in size
#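 Cells were seeded at 400 per well, treated with pin-transferred compound, and kept 48 or 72 hr at 37 °C before CellTiter-Glo addition and luminescence imaging of cellular ATP.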
# HEK cytotox – kills HEK 293 cells. HEK 293 viability, ATP luminescence (CellTiter-Glo), 48-72 h. Potency, µM (highest dose often 115 µM), without a hit: top-dose activity change, negative = cytotoxicity, usual class: inhibitors. 94,000 tested, 6.6% active; further: nearly all actives have a fitted effect of over 60% in size
#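 Pintool-delivered compounds were incubated with HEK 293 cells (250 cells/well) at 37 degree Celsius for 48 or 72 hr. ATP-dependent luminescence (CellTiter-Glo) then reported remaining viable cells.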
# Luciferase inh – blocks purified firefly luciferase enzyme activity; Potency, µM (doses to about 115 µM), hits mostly inhibitors; 76,000 tested, 2.5% active; P08659; purified P. pyralis luciferase, luminescence, biochemical; further: nearly all actives have a fitted effect of over 65% in size
# Target sequence (P08659 whole entry, looked up): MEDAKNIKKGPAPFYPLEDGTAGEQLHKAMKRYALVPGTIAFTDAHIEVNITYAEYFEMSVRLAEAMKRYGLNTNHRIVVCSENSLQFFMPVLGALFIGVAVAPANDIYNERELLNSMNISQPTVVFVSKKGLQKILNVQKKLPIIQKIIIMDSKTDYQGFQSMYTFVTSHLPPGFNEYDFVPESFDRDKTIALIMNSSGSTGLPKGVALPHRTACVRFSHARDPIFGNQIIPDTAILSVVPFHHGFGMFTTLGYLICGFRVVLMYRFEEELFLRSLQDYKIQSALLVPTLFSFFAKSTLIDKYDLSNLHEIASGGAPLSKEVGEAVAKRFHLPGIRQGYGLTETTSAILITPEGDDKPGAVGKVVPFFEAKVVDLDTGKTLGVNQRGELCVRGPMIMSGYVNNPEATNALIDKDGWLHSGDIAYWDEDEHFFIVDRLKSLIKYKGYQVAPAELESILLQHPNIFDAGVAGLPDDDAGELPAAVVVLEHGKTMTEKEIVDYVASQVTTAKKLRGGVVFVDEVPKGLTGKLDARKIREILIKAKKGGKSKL
#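 Luminescence read by CCD imaging after purified firefly luciferase (10nM final) was added to substrate buffer holding 10uM D-luciferin and 10uM ATP, pH 7.5, pre-dosed with compound.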
# The depositor's hits bear a star; i = inactive; ? = inconclusive; . = not tested or not shown; [ ] = another dose, or the depositor's remark. In the library only some 11% were active in any assay of this set; here they are far more common. Unless noted, the call rests on the fitted dose curve; in most records, active means well fitted curve in the direction sought with a large enough effect; inconclusive means small, poorly fitted or top-dose-only effect, or another doubt; inactive means no such curve, though single readings can be large; an effect the other way counts as inactive or inconclusive. On the % scale 0 is the no-effect control and ±100 the full control effect; potency means the concentration at half of the fitted maximal effect.
SMILES,hNpr1 antagonist,3T3 cytotox,HEK cytotox,Luciferase inh
COc1cc(-c2nc(CN3CCCC(CN)C3)c(C)o2)cc2c1OCO2 (centres undefined),-3.5%,?,39.8µM*,i
O=C(Cc1cccc(F)c1)N1CC(Oc2cccc(-c3nc(-c4ccccc4)no3)c2)C1,.,35.5µM*,?,.
CCOc1ccc(C(=O)NC2CCCN(c3cc(-c4ccccc4)[nH]n3)C2)cc1OCC (centres undefined),-9.4%,?,31.6µM*,i
CC(C)C[C@@H]1N[C@H](C(=O)NCc2ccncc2)Cc2cn(Cc3ccncc3)c3cccc1c23,-1.8%,?,50.1µM*,i
COc1ccc(CN(C)CC2CCN(CCc3ccc(F)cc3)CC2)cc1Cn1cccn1,-3.4%,39.8µM*,28.2µM*,i
CCc1cccc2c(C(CC(=O)N3CCCC3)c3cccc(Cl)c3)c[nH]c12 (centres undefined),-2.5%,-24.1%,?,i
CN(C)C[C@@H]1CN(c2ccncn2)C[C@H]1NC(=O)CC1CCCCC1,1.6%,-9.7%,-13.2%,i
COc1cccc(-c2ccc(CN3CCCC(NC(=O)c4ccccc4C)C3)cc2)c1 (centres undefined),.,39.8µM*,22.4µM*,.
Cc1ccccc1CN1Cc2nc(-c3cccc(C(N)=O)c3)ccc2OCC1=O,-14.4%[70.6 µM],?,70.8µM*,i
COc1ccc(-c2ccnc3nc(Cc4ccc(F)cc4)nn23)c(F)c1,-14.0%,?,25.1µM*,i
Cc1ccc(-c2nc(C(=O)NCc3ccco3)no2)cc1,1.7%,-15.0%,10.6%,15.8µM*
COc1ccc(C(=O)NC2CCCN(c3cc(-c4ccccc4)[nH]n3)C2)cc1OC (centres undefined),-9.7%,-28.9%,?,28.2µM*
CCN(C)C(=O)CCc1c(C)nn(-c2cccc(C)c2)c1Oc1ccccc1,-20.9%,35.5µM*,39.8µM*,i
COc1cccc(CNC(=O)c2ccc3nnc(-c4ccc(C(F)(F)F)cc4)n3c2)c1,.,-16.7%,-1.7%,.
COc1cccc(NC(=O)O[C@@H]2CO[C@H]3[C@@H]2OC[C@@H]3Nc2nccc(-c3cccc(F)c3)n2)c1,-15.6%,?,44.7µM*,i
O=c1n(-c2ccc(Cl)cc2)nc2n1CCN(Cc1cccnc1)C2,.,-18.9%,?,.
CCOC(=O)C1(Cc2ccccc2C(F)(F)F)CCNCC1,0.5%,?,?,i
COC[C@@H]1CN(C(=O)c2cnccn2)C[C@H]1c1ccccn1,.,-3.3%,i,.
CCCCn1c(=O)c(C(=O)N2CCN(C(=O)c3ccc(C)cc3)CC2)nc2cccnc21,.,?,-25.2%,.
COc1ccc(C(=O)N2CCCC(n3c(C)cnc3C3CCC3)C2)cc1 (centres undefined),.,-26.6%,?,.
O=C(c1nc(-c2cccc(C(F)(F)F)c2)c2ccccn12)N1CCCC1,-9.4%,?,39.8µM*,i
CC1(c2noc(C3CC3)n2)CCN(C(=O)CCc2nc3ccc(Cl)cc3[nH]2)CC1,-19.8%,-23.1%,?,i
COc1cccc(CN2CCCC3(COc4ccccc4C(=O)N3)C2)c1 (centres undefined),-12.0%[70.6 µM],?,?,i
CCCc1noc(-c2cn(C3CCN(C(=O)c4cccc(F)c4)CC3)nn2)n1,0.0%,35.5µM*,-13.1%,i
O=C(COc1ccccc1)N[C@H]1CO[C@H]2[C@@H]1OC[C@@H]2Nc1nccc(-c2cccs2)n1,?,35.5µM*,?,i
SMILES,hNpr1 antagonist,3T3 cytotox,HEK cytotox,Luciferase inh
CNC(=O)c1cc(C)nc2onc(C3CCCN3C(=O)C3CC3)c12 (centres undefined),.,-27.5%,-15.7%,.
Cc1ccc(C(=O)N2CCn3c(nn(-c4ccc(F)cc4)c3=O)C2)cc1,3.7%,-27.4%,-20.2%,i
Cc1cccc(NC(=O)Cn2c(=O)n(-c3ccccc3)c(=O)c3c2cc(C)n3C)c1,6.5%,i,-0.4%,i
O=C(NCc1cccs1)C1CCCN1C(=O)c1cccc(-c2cccnc2)c1 (centres undefined),.,-12.0%,-26.1%,.
COc1ncc(-c2ccnc(-c3nnc(C)n3CCN3CCOCC3)c2)cn1,7.3%[70.6 µM],?,-0.4%[172 µM],i
COC(=O)N1CCN(C(=O)c2ccc(-c3ccc(OC)nn3)cc2)CC1,.,-2.3%,-4.2%,.
O=C(C1CCN(Cc2ccccc2-c2cccnc2)CC1)N1CCC(c2ccccc2)CC1,.,44.7µM*,35.5µM*,.
CC1C=CC(C)N1c1ncnc2c1CN(C1CCNCC1)C(=O)CN2C (centres undefined),.,-10.4%,-13.2%,.
O=C(c1ccccc1Cl)N1CCCC(C(=O)N2CCCC2c2nc3ccncc3[nH]2)C1 (centres undefined),.,-6.5%,-2.1%,.
O=C(C1CCCN1C(=O)c1ccc(C(F)(F)F)cc1)N1CCC(N2CCOCC2=O)CC1 (centres undefined),.,-12.3%,1.1%,.
CNC(=O)CN(C)[C@H]1C[C@@H]2CO[C@H](C(C)C)C[C@@H]2C1,.,?,-7.5%,.
N#Cc1ccc(CN2CCC3(CC2)CNC(=O)c2ccccc2O3)cc1,.,-35.5%,?,.
CN(Cc1ccccc1)C(=O)Cc1ccc(N(Cc2ccccc2)C(=O)c2ccco2)cc1,-23.5%,?,?,i
CC(C)CCN1CCC(N2CCN(Cc3cccnc3)CC2)C1=O (centres undefined),2.6%,-15.4%,-6.2%,i
COCCN1CCNc2nc(COc3ccc(Oc4ccccc4)cc3)n(Cc3ccccc3)c2C1=O,-21.7%,44.7µM*,?,i
c1ccc(CN2C[C@@H]3CC[C@H](C2)N(Cc2ccc4nsnc4c2)C3)nc1,-1.0%,?,?,i
CCS(=O)(=O)N1CCC2(CC1)c1[nH]c3ccccc3c1CCN2C,-1.3%,-31.9%,?,i
COc1ccc(Nc2cnc3ccc(-c4ccc(F)cc4)nn23)cc1OC,-2.9%[70.6 µM],?,?,?
CCN1c2cc(C(=O)Nc3cccc(C(F)(F)F)c3)ccc2C(=O)N2CCCC21 (centres undefined),-5.0%,35.5µM*,?,i
COCC1CN(Cc2ccc(C(C)C)cc2)CC12CCNCC2 (centres undefined),-9.9%,?,44.7µM*,i
COc1cccc(NC(=O)c2ccc3c(c2)NC(C)(COc2cccnc2)CO3)c1 (centres undefined),22.4µM*,?,50.1µM*,?
Cc1oc2ccn(Cc3cccc(F)c3)c(=O)c2c1C(=O)NCC1CCCCC1,-15.7%,39.8µM*,39.8µM*,i
CCCc1nnc(C[C@@H]2C[C@@H](C(C)C)[C@H](CN3CCN(CCO)CC3)C=C2C)o1,4.7%[70.6 µM],?,?,i
O=C(c1ccc(C(F)(F)F)cc1)N1CCC(N2CCCOC2=O)CC1,.,-2.4%,-0.9%,.

# Screening data: PubChem, National Center for Advancing Translational Sciences (NCATS)
